D2 PAM-1 – HTS Assay for Positive Allosteric Modulators of the Human D2 Dopamine Receptor: Primary Screen for Potentiators; D(2) dopamine receptor (Homo sapiens), P14416; HEK293 T-REx D2, calcium flux, EC20 dopamine potentiation; potentiation, % at 10 µM; 340,000 compounds, 0.34% hits;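 active = potentiation over 3 SD above the plate norm, cut at about 30% in these data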; also: 0% is about no effect
Target sequence (P14416 whole entry, looked up): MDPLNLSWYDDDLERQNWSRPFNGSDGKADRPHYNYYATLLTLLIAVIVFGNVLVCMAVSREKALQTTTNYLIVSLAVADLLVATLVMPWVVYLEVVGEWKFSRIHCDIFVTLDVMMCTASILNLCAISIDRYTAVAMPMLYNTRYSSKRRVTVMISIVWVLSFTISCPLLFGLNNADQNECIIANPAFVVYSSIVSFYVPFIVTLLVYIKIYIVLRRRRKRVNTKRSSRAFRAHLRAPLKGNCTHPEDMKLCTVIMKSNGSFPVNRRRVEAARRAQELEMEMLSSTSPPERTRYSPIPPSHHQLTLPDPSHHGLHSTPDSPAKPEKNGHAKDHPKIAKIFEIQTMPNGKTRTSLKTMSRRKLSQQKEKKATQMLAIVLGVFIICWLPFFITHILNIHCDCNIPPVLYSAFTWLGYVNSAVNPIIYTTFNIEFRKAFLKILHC
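Tetracycline-induced HEK293 T-REx cells force-coupled to calcium signalling expressed D2; compounds were pin-added after a 10 s baseline, read kinetically 180 s, then an EC20 dopamine challenge followed with a further 180 s calcium read.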
D2 ag-1 – Beta-Arrestin HTS for Positive Allosteric Modulators of the Human D2 Dopamine Receptor: Agonists; 360,000 compounds, 0.084% hits; activation, % (concentration not given with the values); D(2) dopamine receptor (Homo sapiens), P14416; DiscoveRx PathHunter D2 beta-arrestin, luminescence, 90 min; 100% = 57 uM dopamine signal; in the data active = activation above about 40%; inconclusive = between about 15% and that limit
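Agonist mode: compounds alone added to overnight-plated D2 PathHunter cells for 90 min at 37 C, with 57 uM final dopamine (EC100) defining full response. Beta-arrestin recruitment detected by chemiluminescent reagent, read after 1 h at ambient temperature.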
D2 ag-2 – HTS Assay for Allosteric Agonists of the Human D2 Dopamine Receptor: Primary Screen for Agonists | HEK293 T-REx D2 cells, calcium flux agonist mode | 340,000 compounds, 0.53% hits | D(2) dopamine receptor (Homo sapiens), P14416 | activation, % at 2 µM;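 active = activation over 3 SD above normal in the single-dose calcium agonist read, cut at about 30% in these data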; also: 0% is about no effect
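HEK293 Trex D2 cells, tetracycline-induced, o/n 30 C 5% CO2; no-wash Ca dye, RT 30–90 min; 10-cycle baseline, 23 nl cpd added, kinetic Ca read 180 s; agonist hits = positive Ca response.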
D2 antag – HTS Assay for Allosteric Antagonists of the Human D2 Dopamine Receptor: Primary Screen for Antagonists; HEK293 TREx D2 cells, calcium flux, dopamine EC80; inhibition, % at 10 µM; 340,000 compounds, 2% hits; AID 485344, 2010; in the data active = inhibition above about 30%; inactive = below that, where a call was filed; also: 0% is about no effect
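Antagonism is scored as inhibition of an EC80 dopamine-evoked calcium signal in a force-coupled, tetracycline-inducible HEK293 T-REx D2 line, with compound present 180 s before agonist.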
D2 PAM-2 – Beta-Arrestin HTS for Positive Allosteric Modulators of the Human D2 Dopamine Receptor: Potentiators. potentiation, % (no concentration beside the values). DiscoveRx D2 beta-arrestin cells, luminescence, 90 min; 100% = 57 uM dopamine signal. D(2) dopamine receptor (Homo sapiens), P14416. 360,000 compounds, 0.23% hits. AID 624464, 2012; in the data active = potentiation above about 50%; inconclusive = mostly about 30% to 49%
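D2 cells co-treated with compound plus 50 nM dopamine (EC20) for 90 min at 37 deg C to detect potentiation. Beta-arrestin recruitment was read as enzyme-fragment luminescence after 1 h at ambient temperature. Full response was set by 57 uM dopamine.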
* hit, by the source's call; ? = inconclusive; . = no result given. Most compounds without a hit are left out; they make up all but 2.4% or so of the library.

SMILES	D2 PAM-1	D2 ag-1	D2 ag-2	D2 antag	D2 PAM-2
c1csc(CSc2nc3ccccc3s2)c1	13	-1	0	39*	7
C=CCOc1ccc(/C=C2\SC(=S)N(NS(=O)(=O)c3ccc(C)cc3)C2=O)cc1	-7	-1	0	3	-6
CCc1ccc(N(C(C)=O)C2C=CS(=O)(=O)C2)cc1 (configuration not stated)	5	-2	1	37*	-5
C=CCNc1nc(N2CCOCC2)nc(N2CCOCC2)n1	-14	0	-1	31*	1
CS(=O)(=O)c1ccc(Cl)c(S(=O)(=O)NCc2ccccc2)c1	-4	1	1	35*	-11
Cc1ccc(/C=C\c2nccc3c2[nH]c2ccccc23)cc1	-23	-4	-1	44*	-36
COc1cccc(CNS(=O)(=O)c2ccc(S(=O)(=O)N3CCCC3)cc2)c1	32*	-1	-1	13	-2
O=C(NCCc1ccc(Cl)cc1)C1CCN(c2ncccn2)CC1	10	-2	-2	61*	-26
CSc1ccc(C#N)cc1NC(=O)c1ccccc1C	-17	3	1	51*	-3
O=C(O)c1ccc(NC(=O)c2ccc3c(c2)C(=O)N(c2ccccc2)C3=O)cc1	2	-6	0	7	-5
CC(=O)c1ccc(S(=O)(=O)NCCC(=O)OCC(=O)NCCc2ccccc2)cc1	-7	-3	0	-7	-4
CCN(CC)S(=O)(=O)c1ccc(NC(=O)Cn2c(=O)sc3ccccc32)cc1	3	-1	1	43*	-12
CCCN(CCC)CCCNC(=O)c1ccc2c(c1)N(CC)C(=O)c1ccccc1S2=O (configuration not stated)	-22	-1	0	107*	-6
Cc1cc(=O)[nH]c(-n2nc(C)cc2C)n1	-3	-1	1	44*	0
O=C(CCCOc1ccccc1)N1CCN(C(=O)c2ccco2)CC1	14	0	1	9	-6
COc1ccc(S(=O)(=O)Nc2cccc(-c3ccc(N4CCC(C)CC4)nn3)c2)c(OC)c1	-3	.	-1	.	.
Cc1ccc(S(=O)(=O)N(CC(=O)Nc2cccnc2)c2cccc([N+](=O)[O-])c2)cc1	-23	-1	-1	50*	-21
CCOC(=O)c1ccccc1NC(=O)N1CCCn2nc(C)cc21	-10	.	-2	.	.
O=C(CCS(=O)(=O)c1cccc2nonc12)Nc1ccc(F)cc1F	-1	.	1	.	.
Oc1ccccc1N1CCN(CC(O)COC2CCCc3ccccc32)CC1 (configuration not stated)	-22	-1	11	40*	-8
COc1ccc(S(=O)(=O)Nc2ccc(Oc3ncccn3)c(Cl)c2)cc1	-9	-2	1	-6	4
CC1(OC(=O)C2CCCC2)C(=O)C=C2C=C(c3ccsc3)N(c3ccccc3)C=C2C1=O (configuration not stated)	9	15	0	36*	-2
COc1ccc(C(=O)NNC(=O)CSc2nnc(-c3cccnc3)o2)cc1	42*	0	0	3	2
O=C(NCCc1ccccc1)c1ccc(CS(=O)(=O)c2ccc(Br)cc2)o1	-1	-3	0	-8	-15
CCCNC(=O)C1(C)CCN(Cc2ccc(OCc3ccccc3)cc2)C1 (configuration not stated)	.	4	.	.	-11
SMILES	D2 PAM-1	D2 ag-1	D2 ag-2	D2 antag	D2 PAM-2
OCCN(Cc1ccccc1)Cc1ccccc1O	-8	0	1	-6	-5
CSc1cccc(CNC(=O)C2CCC(=O)N(CCCN3CCCC3=O)C2)c1 (configuration not stated)	-24	4	0	86*	-1
CCOc1ccc(/C=N/NC(=O)C(OC)c2ccccc2)cc1 (configuration not stated)	5	1	0	0	4
COc1ccc(Br)cc1/C=C/C(=O)Nc1ccc(C)cc1	-20	2	0	74*	-16
CCN(Cc1nc(-c2ccc(OC)c(OC)c2)no1)C(=O)c1ccc2c(c1)OCO2	3	-3	0	37*	-10
Cc1cc(NC(=O)CS(=O)(=O)c2ccc(F)cc2)no1	7	-3	-1	-10	-19
COc1ccc(NC(=O)C(C)n2nnc3sc(-c4ccccc4)cc3c2=O)cc1Cl (configuration not stated)	-5	.	0	.	.
O=[N+]([O-])c1cc([N+](=O)[O-])c(Oc2cccnc2Br)cc1NN1CCCCC1	-4	1	0	35*	4
COc1cc(NS(=O)(=O)c2ccc(NC(=O)C(C)Oc3ccc(Cl)cc3Cl)cc2)nc(OC)n1 (configuration not stated)	17	.	5	.	.
CN(C)c1ccc(C(=O)/C=C/c2cccnc2)cc1	.	-3	.	.	-13
CCc1nnc(NC(=O)COc2ccc3c(c2)OCO3)s1	30*	3	0	12	-1
CC1CCCCC1NC(=O)CCNC(=O)N1CC(=O)Nc2ccccc21 (configuration not stated)	-1	-4	0	-5	-17
COc1ccc(OC)c(S(=O)(=O)N2CCN(c3c(C)cccc3C)CC2)c1	4	-4	0	36*	-6
Cc1cccc(C(=O)N2CCCCC2CCN2CCCCC2)c1 (configuration not stated)	-21	.	-1	.	.
CSc1ccccc1NC(=O)Nc1ccc(Cl)cc1	-26	1	1	31*	-8
COC(=O)CCC(=O)OC1(C)C(=O)C=C2C=C(C3CC3)N(CC(C)C)C=C2C1=O (configuration not stated)	-2	.	0	32*	.
CN(C)c1ccc(/C=C/C(=O)c2c(O)c3ccccc3oc2=O)cc1	4	4	39*	-2	2
COC(=O)C1=C(C(=O)c2ccc(C)cc2)C(c2ccc(O)c(OC)c2)n2nnnc2N1 (configuration not stated)	-3	-3	1	15	15
CC1=NN(c2ccccc2)C(c2ccco2)C1 (configuration not stated)	.	-6	.	.	-6
CCOC(=O)c1cc(C)n(CC2CCC(C(=O)Nc3ccc(C(C)=O)cc3)CC2)c1C (configuration not stated)	4	.	0	.	.

Compound activity (PubChem)
